{"source": "PubChem BioAssay (Tox21)", "note": "Inconclusive results are not listed. Calls of active or inactive are those of the source. Calls follow the shape of the full dose curve."}
{"assay": "qHTS assay to identify small molecule agonists of the AP-1 signaling pathway - cell viability counter screen (AID 1159525); also: nearly all actives have a fitted effect of over 55% in size", "details": "ME-180 AP-1-bla cells viability, ATP luminescence, 5 h; series mostly up to 76.8 µM", "text": "National Center for Advancing Translational Sciences [NCATS]\nNIH Chemical Genomics Center [NCGC]\nU.S. Environmental Protection Agency [EPA]\nNational Institutes of Environmental Health Sciences [NIEHS]\nNational Toxicology Program [NTP]\nU.S. Food and Drug Administration [FDA]\nActivator protein-1 (AP-1), a transcription factor, plays an important role in tumor genesis by regulating genes involved in cell proliferation, differentiation, apoptosis, and angiogenesis. AP-1 activity is induced by a complex network of signaling pathways that involves extracellular signals, such as growth factors. The AP-1 protein complex formed from c-Fos and c-Jun binding to the AP-1 response element results in transcriptional activation of genes containing such elements within their promoter.\nLow molecular weight molecules have been discovered and developed to modulate various components of these signaling pathways, for example, MAP kinase inhibitors. However, many points of pathway modulation remain untested due to the lack of chemical probes making this signaling locus of general interest.\nUsing a beta-lactamase reporter-gene under control of the AP-1 response element, a cell-based assay [CellSensor(TM) AP-1-bla ME-180 developed by Invitrogen Corp.] was used to measure EGF-induced signaling. The Tox21 10K library compounds were measured for their ability to positively modulate the action of EC50 EGF on reporter gene activity. Compounds were screened in a 15-pt titration series in 1536-well format. The cytotoxicity of the Tox21 compound library against this cell line was tested in parallel by measuring the intra cellular ATP content in the same wells.\nTox21 Assay Protocol Summary:\n2500 cells/5uL in Opti-MEM medium containing 0.5% dialyzed FBS, 0.1 mM NEAA, 1 mM sodium pyruvate and 10 mM HEPES was dispensed into 1536-well black wall/clear bottom plates using a Multidrop dispenser and cells were cultured at 37 degrees Celsius overnight. Next day 23 nL of compounds dissolved in DMSO, positive controls or DMSO were delivered to each well using a pin tool. The plates were incubated at 37 degrees Celsius for 5 hours. 1 uL of LiveBLAzerTM B/G FRET substrate (Solution A+B+C+D) was added to each well using a Flying Reagent Dispenser. After incubated at room temperature for 2.5 hours the plates were measured on an EnVision plate reader at Excitation 405nm, Emission1=460nm and Emission 2=530nm. The %Activity was determined from the ratio of 460nm/530nm.\nAfter the plates were read for Beta-Lactamase assay on Envision; 3 ul Cell Titer Glo (Promega) was added to measure the cytotoxicity and the plates were then incubated at RT in dark for 30 min. The luminescence was read on ViewLux (Perkin Elmer, Shelton, CT) using 6 sec exposure. ViewLux data was expressed as relative luminescence units.\nFor primary data analysis, raw plate reads for each titration point were first normalized relative to […] EGF control (100%) and DMSO only wells (basal, 0%).\nFor primary data analysis for viability assay, raw plate reads for each titration point were first normalized Tetra n-octyl ammonium bromide control (-100%) and DMSO (control, 100%)."}
{"smiles": "CCNc1nc(Cl)nc(NC(C)C)n1", "outcome": "inactive"}
{"smiles": "Cc1cccc(N)c1C", "outcome": "inactive"}
{"smiles": "OCCCCO", "outcome": "inactive"}
{"smiles": "COC(=O)Nc1cccc(OC(=O)Nc2cccc(C)c2)c1", "outcome": "inactive"}
{"smiles": "Oc1c(Br)cc(Br)cc1Br", "outcome": "inactive"}
{"smiles": "CN(C)C(=O)Nc1cccc(C(F)(F)F)c1", "outcome": "inactive"}
{"smiles": "C=CC(=O)OCC(CC)CCCC", "note": "(stereo not given)", "outcome": "inactive"}
{"smiles": "CC(=O)C1CCOC1=O", "note": "(stereo not given)", "outcome": "inactive"}
{"smiles": "CN(C)C(=O)Cl", "outcome": "inactive"}
{"smiles": "CNC(=O)O/N=C/C(C)(C)S(C)=O", "note": "(stereo not given)", "outcome": "inactive"}
{"smiles": "CNc1cnn(-c2cccc(C(F)(F)F)c2)c(=O)c1Cl", "outcome": "inactive"}
{"smiles": "CN(C)CCC#N", "outcome": "inactive"}
{"smiles": "CCCCCCCCCCCCCCCCCC(=O)O", "outcome": "inactive"}
{"smiles": "C[C@]12CC[C@H](O)CC1=CC[C@@H]1[C@@H]2CC[C@]2(C)C(=O)CC[C@@H]12", "outcome": "inactive"}
{"smiles": "CCSC(=O)N1CCCCCC1", "outcome": "inactive"}
{"smiles": "COC(C)(C)CCCC(C)C/C=C/C(C)=C/C(=O)OC(C)C", "note": "(stereo not given)", "outcome": "inactive"}
{"smiles": "CC12CC1(C)C(=O)N(c1cc(Cl)cc(Cl)c1)C2=O", "note": "(stereo not given)", "outcome": "inactive"}
{"smiles": "Cc1cccc(N)c1", "outcome": "inactive"}
{"smiles": "O=C(O)Cc1ccccc1", "outcome": "inactive"}
{"smiles": "O=[N+]([O-])c1cc([As](=O)(O)O)ccc1O", "outcome": "inactive"}
{"smiles": "CCOP(=S)(OCC)Oc1ccc([N+](=O)[O-])cc1", "outcome": "inactive"}
{"smiles": "CSc1nnc(C(C)(C)C)c(=O)n1N", "outcome": "inactive"}
{"smiles": "ClCCOCCCl", "outcome": "inactive"}
{"smiles": "Sc1ccccc1", "outcome": "inactive"}
{"smiles": "N#CN=C(N)N", "outcome": "inactive"}
{"smiles": "CCCOC(=O)c1ccccc1C(=O)OCCC", "outcome": "inactive"}
{"smiles": "CCOc1ccc(N)cc1", "outcome": "inactive"}
{"smiles": "CNC(=O)O/N=C/C(C)(C)S(C)(=O)=O", "outcome": "inactive"}
{"smiles": "CNC(=O)O/N=C/C(C)(C)SC", "outcome": "inactive"}
{"smiles": "CC(C)(C)C(=O)CCl", "outcome": "inactive"}
{"smiles": "c1ccc2c(c1)CCCC2", "outcome": "inactive"}
{"smiles": "Cc1cccc(C)c1NC(=O)CN1CCCC1=O", "outcome": "inactive"}
{"smiles": "ClC(Cl)c1ccccc1", "outcome": "inactive"}
{"smiles": "N#Cc1cccc(C#N)c1", "outcome": "inactive"}
{"smiles": "CN(C)NC(=O)CCC(=O)O", "outcome": "inactive"}
{"smiles": "OCc1ccco1", "outcome": "inactive"}
{"smiles": "O=C/C=C/c1ccccc1", "outcome": "inactive"}
{"smiles": "OC[C@@H](O)[C@H]1O[C@@H]2O[C@H](C(Cl)(Cl)Cl)O[C@@H]2[C@H]1O", "outcome": "inactive"}
{"smiles": "O=S(=O)(O)OOS(=O)(=O)O", "outcome": "inactive"}
{"smiles": "CC[N+](=O)[O-]", "outcome": "inactive"}
